Test results: paper PMC12440807

target: Transcription elongation factor SPT6 (UniProt Q7KZ85); experiment: cross-link between two proteins; cross-linking mass spectrometry

Substance	listed as a hit
DNA-directed RNA polymerase II subunit RPB7, P62487	yes
Transcription elongation factor SPT4, P63272	yes
Transcription elongation factor SPT5, O00267	yes
